The list is not random: actives were taken first. Their share in the collection is about 10%.
SARS PLpro yeast – blocks SARS-CoV papain-like protease in a yeast assay. 330,000 compounds, 0.19% hits. Potency, µM (top dose mostly 32.9 µM), for the others: top-dose activity, positive = growth rescue, actives largely listed as activators. AID 485353. S. cerevisiae expressing SARS-CoV PLpro, growth rescue; note: potency is the fitted concentration of half-maximal effect; 0% is about no effect; nearly all actives have a fitted effect of over 55% in size
NS1 inh – blocks influenza NS1 protein function; 270,000 compounds, 0.4% hits; AID 2326; Potency, µM (titrated, usually from 46.1 µM), for the others: at the top dose activity, positive = more growth; note: potency is the fitted concentration of half-maximal effect; actives are rising curves; nearly all actives have a fitted effect of over 50% in size
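Recovery from NS1-induced slow growth read by OD600 in budding yeast switched to galactose assay medium (pH 6.0, -URA) at 1:100 dilution. Compound 23 nl per well; the matching strain lacking NS1 serves as control.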
Pf growth 96h – P. falciparum growth inhibition at 96 hours | AID 504834 | 320,000 compounds, 6.9% hits | Potency, µM (top dose mostly 28.7 µM), inactives show at the highest dose activity change, negative = inhibition, most hits filed as inhibitors | P. falciparum luciferase reporter growth, 96 h; active = well fitted inhibition curve with a large enough effect; inconclusive = small, poorly fitted or top-dose-only effect, or another doubt; inactive = no such curve, though single readings can be large or run the other way; note: potency is the fitted concentration of half-maximal effect; % is set by controls: 0 for no effect and ±100 for the full control effect
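Two-generation exposure (96 h) targets delayed-death phenotype. Reporter parasites carrying integrated firefly luciferase, in red cells at 2% hematocrit and 0.05% parasitemia final, kept at 37 C, 5% CO2; luminescence loss indicates inhibition.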
Pf growth 48h – P. falciparum growth inhibition at 48 hours (one generation); P. falciparum luciferase growth in erythrocytes, 48 h; Potency, µM (titrated, usually from 28.7 µM), inactives show at the highest dose activity change, negative = inhibition, most hits filed as inhibitors; 310,000 compounds, 5.9% hits; active = well fitted inhibition curve with a large enough effect; inconclusive = small, poorly fitted or top-dose-only effect, or another doubt; inactive = no such curve, though single readings can be large or run the other way; note: potency is the fitted concentration of half-maximal effect; % is set by controls: 0 for no effect and ±100 for the full control effect
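Compounds are pin-transferred into medium, infected erythrocytes (2% hematocrit, 0.1% parasitemia final) are added, and plates sit one parasite generation at 37 C in 5% CO2. Detection reagent is then added and luminescence measured.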
Flu NS1 inh – validation of influenza NS1 protein function inhibitors; shares compounds with NS1 inh; influenza NS1 function cell assay, 15-point titration; activity change, negative = inhibition, % at 32.9 µM; 1,400 tested, under 10 active; note: 0% is about no effect
The depositor's hits bear a star; u = inconclusive; x = not tested or not shown. Unless noted, calls come from the whole dose curve.

SMILES | SARS PLpro yeast | NS1 inh | Pf growth 96h | Pf growth 48h | Flu NS1 inh
CCOc1cc(C#N)c(NC(=O)CSc2nnnn2-c2ccc(OC)cc2)cc1OCC | 1% | u | x | u | -2
CC(=O)NC(Cc1ccccc1)C(=O)N1CCN(C(=S)NCC(C)C)CC1 (configuration not stated) | 1% | x | 47% | 9% | x
COc1ccc(-n2c(SCC(=O)Nc3ccccc3)nc(O)cc2=O)cc1 | 3% | u | -9% | -14% | x
C=CCN1C(=O)CS/C1=C(\C#N)S(=O)(=O)c1ccc(C)cc1 | 13% | 1.6µM* | 13% | u | 34
CN(C)C(=O)c1cc(C(=O)c2ccc(F)cc2C(F)(F)F)c[nH]1 | 2% | 1% | 7% | 19% | x
O=C(Nc1cc(S(=O)(=O)N2CCOCC2)ccc1Cl)C1CCC1 | 2% | x | 34% | -4% | x
Cc1ccc(N2C(=O)CC(=O)NC2=O)cc1Cl | 5% | 10µM* | u | 9% | 20
CSc1ccc(C(=O)C2CCCN(C(=O)c3cccnc3SC)C2)cc1 (configuration not stated) | 1% | -3% | -13% | u | x
O=C(COC(=O)c1cc(-c2cccs2)nn1-c1ccccc1)Nc1ccc(Cl)c([N+](=O)[O-])c1 | -10% | 11µM* | 8% | 4% | -15
COc1ccc(OC)c(-n2c(C)nc3cc(C(=O)O)ccc32)c1 | 7% | 14µM* | 6% | 24% | 19
COc1ccccc1NC1=C(Cl)C(=O)N(c2ccccc2)C1=O | -17% | -3% | -17% | 21% | x
N#Cc1nc(COc2ccc(Cl)cc2Cl)oc1N1CCN(c2ccccc2)CC1 | -10% | 11µM* | u | 5% | 16
Cc1ccc(-n2c(SCC(=O)Nc3ccc4c5c(cccc35)CC4)nc(O)c(C)c2=O)cc1 | 3% | 7.9µM* | 15% | 10% | 38
COc1ccccc1C1N(c2ccc(Cl)cc2)C(=O)C2CCCN21 (configuration not stated) | 15% | 11µM* | 41% | -29% | -21
COC(=O)c1c(NC(=O)CSc2nnc3ccccn23)sc2c1CCC2 | -10% | -7% | 0% | -9% | x
N#CC1(N2CCN(C(=O)c3ccccc3)CC2)CCCCC1 | -5% | 11% | 149% | 23% | x
Cc1cc(C)n2c(SCC(=O)N3CCN(S(=O)(=O)c4ccc(Cl)cc4)CC3)nnc2n1 | 8% | 10µM* | u | u | 0
Cc1ccc2cc(C3C(C#N)=C(N)Oc4c3ccc3cccnc43)c(=O)[nH]c2c1 (configuration not stated) | 27% | 2.8µM* | 2.6µM* | u | 8
Cc1cc2cc(CN(Cc3ccc4c(c3)OCO4)C(=O)c3ccco3)c(=O)[nH]c2cc1C | u | u | u | u | 11
COc1ccccc1NC(=O)CSc1nc(O)cc(=O)n1-c1ccccc1OC | 2% | 10µM* | x | 3.3µM* | 39
Cc1cc(C(=O)NNS(=O)(=O)c2cc(C(=O)O)ccc2Cl)c(C)n1-c1ccccc1 | 1% | x | 11% | -6% | x
CCOC(=O)[C@@H]1[C@H]2COc3cc(OC)ccc3[C@H]2N2C(=O)N(c3ccc(OC)cc3)C(=O)[C@]12C | 8% | x | x | x | x
O=c1c[n+](CCCC[n+]2cc(=O)o[nH]2)[nH]o1 | x | 0% | x | x | x
C/C(=N\NC(=O)C1CCCC1)c1ccc(Cl)c(Cl)c1 | 2% | 10% | 251% | 1% | x
O=c1c2c3nc4ccccc4nc3n(-c3ccc4c(c3)OCCO4)c2ncn1CC1CCCO1 (configuration not stated) | 6% | 9% | 32% | u | x
SMILES | SARS PLpro yeast | NS1 inh | Pf growth 96h | Pf growth 48h | Flu NS1 inh
O=C(COC(=O)/C=C/c1ccccc1)NNC(=O)c1ccc([N+](=O)[O-])cc1 | -2% | x | 29% | 27% | x
O=C(COc1ccc(S(=O)(=O)NC2CCCCC2)cc1)NC1CCCC1 | 1% | 2% | 52% | -13% | x
CCOc1ccc(N2C(=O)/C(=C\c3ccccc3OC)S(=O)(=O)C2c2cccc([N+](=O)[O-])c2)cc1 (configuration not stated) | 1% | 11µM* | u | -1% | -34
COc1ccc(NC(=O)N2CCCc3ccccc32)cc1 | -7% | -11% | -7% | 47% | x
COc1ccc(-c2cc(C(=O)Nc3cc(C)n(Cc4ccc(Cl)cc4)n3)no2)cc1OC | 4% | 5µM* | 115% | u | -1
O=C(COC(=O)c1cccc2ccccc12)Nc1ncc(C(F)(F)F)cc1Cl | 8% | 4.5µM* | 10% | x | 8
CC(C)NS(=O)(=O)c1ccc(OCC(=O)Nc2cccc(F)c2)cc1 | 0% | u | 42% | -11% | 18
CCC(=O)NC(c1ccc(OC)cc1)c1cc(Cl)c2cccnc2c1O (configuration not stated) | -1% | -1% | 288% | 4% | x
CN(C)S(=O)(=O)c1cccc(C(=O)OCC(=O)c2ccc3c(c2)NC(=O)CO3)c1 | 2% | u | 7% | 23% | -10
Cc1ccc(S(=O)(=O)NCC(C)n2nc(C)nc2C)cc1 (configuration not stated) | 0% | -2% | -9% | 6% | x
Cc1ccc2oc(=O)n(CC(=O)OCCC(C)C)c2c1 | -5% | 0% | 3% | -5% | x
CC(=O)Oc1ccc(N(C(C)=O)S(=O)(=O)c2ccc3ccccc3c2)cc1 | 0% | 0% | -52% | 3% | x
CCc1cccc(NC(=O)CCCn2nc(C)c3c(C)n(-c4ccccc4)nc3c2=O)c1 | 2% | -5% | u | 1% | x
COc1ccc(S(=O)(=O)N2CCCC2=O)cc1N(C)S(C)(=O)=O | 2% | 9% | u | 10% | x
CCCOc1ccc(C2NC(=S)NC(c3ccccc3)=C2C(=O)Nc2ccc(C)cc2)cc1OC (configuration not stated) | 7% | 13µM* | -21% | 2.6µM* | 0
COc1ccc2c(c1)c(C(=O)O)c(C)n2CCc1ccc(OC)c(OC)c1 | -2% | 6.3µM* | 6% | u | 6
Cn1c(SCC(=O)c2ccccc2)nnc1-c1cccs1 | -2% | u | 1% | -1% | -25
Cc1cc(=O)[nH]c(N/N=C/c2cc(C)n(CC(F)(F)F)c2C)n1 | 2% | 5% | u | u | x
COc1ccc(S(=O)(=O)N2CCN(C(=O)C3CC3)CC2)cc1 | 9% | u | u | -9% | -2
COc1ccccc1NC(C)C(=O)N/N=C/c1ccccc1OCc1cccc(Br)c1 (configuration not stated) | -7% | 16µM* | 54% | -5% | -13
COc1ccc(Br)c(C(=O)N(C)CC(=O)Nc2ccc(N3CCOCC3)cc2)c1 | -2% | x | 15% | 8% | x
CN(c1ccccc1)S(=O)(=O)c1ccc(Cl)c(C(=O)Nc2nc3ccccc3[nH]2)c1 | 9% | 10µM* | 6.6µM* | u | 38
Cc1ccc(-n2c3c(cc(C(=O)NCc4ccco4)c2=O)C(=O)CC(C)(C)C3)cc1 | -4% | 1.1µM* | 0.47µM* | u | -8

Bioassay records as filed in PubChem BioAssay.
